# A selection: hits, their analogues and other compounds. The true share with any hit is near 6.9%.
# ASM inhibitor = Inhibitors of Secretory Acid Sphingomyelinase (S-ASM): qHTS; Potency, µM (titrated, usually from 57.5 µM), inactives show at the top dose activity change, negative = inhibition, usual class: inhibitors; 340,000 compounds, 0.006% hits; Sphingomyelin phosphodiesterase (Homo sapiens), P17405; placental ASM, HMU-PC fluorogenic substrate, 60 min; AID 504937, 2011; also: potency is read from the fitted curve at half-maximal effect
# Target sequence (P17405 47-631 limits assumed): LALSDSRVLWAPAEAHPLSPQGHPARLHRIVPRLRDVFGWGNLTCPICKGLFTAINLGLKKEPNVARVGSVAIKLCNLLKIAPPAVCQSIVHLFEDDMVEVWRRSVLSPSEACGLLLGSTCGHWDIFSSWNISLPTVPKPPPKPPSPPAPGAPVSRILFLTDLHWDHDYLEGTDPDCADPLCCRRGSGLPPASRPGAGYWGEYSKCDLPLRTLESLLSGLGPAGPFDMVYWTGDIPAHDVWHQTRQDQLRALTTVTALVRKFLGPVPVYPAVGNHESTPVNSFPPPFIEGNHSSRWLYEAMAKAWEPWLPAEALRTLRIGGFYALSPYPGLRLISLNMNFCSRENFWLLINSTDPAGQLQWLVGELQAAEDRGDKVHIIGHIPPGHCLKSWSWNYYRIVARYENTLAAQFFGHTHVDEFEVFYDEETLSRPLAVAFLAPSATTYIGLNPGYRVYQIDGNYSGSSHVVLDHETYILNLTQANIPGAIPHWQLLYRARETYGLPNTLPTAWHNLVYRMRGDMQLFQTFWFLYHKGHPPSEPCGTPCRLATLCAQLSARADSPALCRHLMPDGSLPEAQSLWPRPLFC
#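 HMU-PC0 cleavage (9 uM final) by human placental ASM, 60 min at 37 °C following 10 min compound exposure at RT; stopped at pH 10, fluorescence Ex 386/Em 447 nm.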
# MCF10A rereplic = A quantitative high throughput screen for small molecules that induce DNA re-replication in MCF 10a normal breast cells. 350,000 compounds, 2.9% hits. Potency, µM (series often up to 46.1 µM), for inactives: at the top dose activity, positive = re-replication, actives largely listed as activators. MCF 10A DNA re-replication, Hoechst nuclear intensity, 48 h. AID 624296, 2012; also: potency is read from the fitted curve at half-maximal effect; % of control where 0% means no effect; nearly all actives have a fitted effect of over 50% in size
# KB-3-1 cytotox = qHTS assay for MDR1-selective chemotherapeutics: Primary screen using the parental adenocarcinoma cell KB-3-1; KB-3-1 viability, CellTiter-Glo ATP luminescence, 72 h; Potency, µM (top dose mostly 46.1 µM), actives largely listed as cytotoxic; AID 1347075, 2019; 400,000 compounds, 1.4% hits; also: potency is read from the fitted curve at half-maximal effect; % is scaled to controls: 0 for no effect and ±100 for the full control effect; nearly all actives have a fitted effect of over 60% in size
#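 Using CellTiter-Glo luminescence, growth of non-resistant KB-3-1 adenocarcinoma cells is assessed 72 h after pin-tool compound addition at 37 °C. Normalized responses across the concentration series yield fitted curves.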
# SW480 rereplic = A quantitative high throughput screen for small molecules that induce DNA re-replication in SW480 colon adenocarcinoma cells; SW480 DNA re-replication, Hoechst DNA content imaging, 48 h; Potency, µM (doses to about 46.1 µM), for inactives: at the highest dose re-replication activation, most hits filed as activators; 340,000 compounds, 1.8% hits; AID 624297, 2012; also: potency is read from the fitted curve at half-maximal effect; % of control where 0% means no effect; nearly all actives have a fitted effect of over 55% in size
#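 Treated cells incubate 48 hr (37 C, 5% CO2), are stained 40 min with Hoechst, and nuclear fluorescence is enumerated; a rise in nuclei with high DNA signal marks re-replication.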
# Giardia killer = Small Molecules that selectively kill Giardia lamblia: qHTS; Giardia lamblia trophozoite viability; activity change, % at 7.66 µM, hits read low; 340,000 compounds, 0.15% hits; AID 540267, 2011; in the data active = activity change below about -80%; inconclusive = between about -30% and that limit;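 also: parasites exposed to compound for two days anaerobically before the ATP read; % is scaled to controls: 0 for no effect and ±100 for the full control effect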
#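 Trophozoite viability was measured as ATP-dependent luminescence, read 15-30 min after reagent addition. Before that, parasites at 100 cells/well were exposed to compounds for 48 h, anaerobically, at 37 deg C.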
# KB-V1 MDR tox = qHTS assay for MDR1-selective chemotherapeutics: Primary screen using the drug-selected MDR subline cells KB-V1. Potency, µM (top dose mostly 46.1 µM), usual class: cytotoxic. KB-V1 MDR cells viability, CellTiter-Glo, 72 h. 400,000 compounds, 3.4% hits; also: potency is read from the fitted curve at half-maximal effect; % is scaled to controls: 0 for no effect and ±100 for the full control effect; nearly all actives have a fitted effect of over 60% in size
#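 Readout: CellTiter-Glo luminescence, 10 min after addition. Cells: KB-V1 MDR subline, 72 h at 37 degrees C with compound. Analysis: corrected, normalized data fitted to concentration-effect curves.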
# * = called active by the depositor; i = inactive; ? = inconclusive; / = no result given; [ ] = another dose, or the depositor's remark. Unless noted, calls follow the shape of the dose curve; as a rule, active = well fitted curve in the direction sought with a large enough effect; inconclusive = small, poorly fitted or top-dose-only effect, or another doubt; inactive = no such curve, though single readings can be large; an effect the other way counts as inactive or inconclusive.
SMILES,ASM inhibitor,MCF10A rereplic,KB-3-1 cytotox,SW480 rereplic,Giardia killer,KB-V1 MDR tox
CCCOc1ccccc1C1CC(=O)NC2=C1C(=O)CCC2 (centres undefined),2%,10µM*,4.6µM*,12µM*,1,?
Cc1onc(-c2ccccc2Cl)c1C(=O)N1CCCC1,-1%[11.5 µM],-1%,i,30%,5,i
O=C(N/N=C/c1ccc(Cl)c([N+](=O)[O-])c1)c1ccc2c(c1)OCCO2,-2%,0%,i,?,-21,i
C=CC[n+]1c(-c2ccc(Cl)cc2Cl)csc1Nc1ccc(NC(C)=O)cc1,-16%,?,?,23µM*,-14,i
O=C1/C(=C/c2ccc(Br)cc2)Oc2cc(O)ccc21,11%,15µM*,i,?,-13,?
O=C(c1ccccc1Oc1ccc(C(F)(F)F)cc1[N+](=O)[O-])N1CCOCC1,0%,8%,i,-1%,5,i
COc1ccccc1NC(=O)N1CCN(c2cccc(C(F)(F)F)c2)CC1,-3%,?,i,-5%,-17,?
COc1cc(/C=N/Nc2ncnc3sc4c(c23)CCC4)ccc1O,21%,?,?,23µM*,6,i
C/C(=N\NC(N)=S)c1ccc(Cl)s1,0%,?,16µM*,?,2,6.5µM*
O=C(O)c1ccc(N2N=C(c3ccccc3)CC2c2ccccc2)cc1 (centres undefined),i,2.3µM*,i,?,3,i
Cc1cccc(N2CCN(C(=O)CN3CCOc4ccccc43)CC2C)c1 (centres undefined),-2%,1%,i,?,20,i
CC(C)(C)OC(=O)[C@H](Cc1ccccc1)NC(=O)c1[nH]cnc1C(=O)Nc1ccccc1F,/,/,?,/,/,21µM*
S=C(Nc1ccc(Nc2ccccc2)cc1)NC1CCCCCC1,?,13%,?,21µM*,22,?
CC1=C(C)CS(=O)N(S(=O)(=O)c2ccccc2)C1 (centres undefined),-3%,?,i,?,4,?
CCCOc1ccc2cc(C(=O)NCc3ccccc3)c(=O)oc2c1,i,23µM*,i,5%,-19,i
COc1ccccc1N1CCN(C(c2ccc(Cl)cc2)c2nnnn2C(C)(C)C)CC1 (centres undefined),-6%,-13%,?,16%,21,18µM*
O=C1OC(Nc2nc3ccccc3s2)c2ccccc21 (centres undefined),0%,2%,i,7%[9.22 µM],26,i
COc1ccc(NC(=O)C2Cc3c(-c4cccc(NC(C)=O)c4)ccnc3O2)cc1 (centres undefined),/,/,4.1µM*,/,/,?
COc1ccc(N2CCN(CCCNC(=O)c3nnc(Cc4ccccc4Cl)o3)CC2)cc1,/,/,i,/,/,i
COc1ccc(NC(=O)CSCC(=O)N(C)CC(=O)Nc2ccc(Cl)c(C(F)(F)F)c2)cc1,-5%,28%,i,?,5,i
COC(=O)c1c(NC(=O)c2ccccc2)sc(Cc2ccccc2)c1C,2%,?,i,10%,-7,13µM*
CCN(C(=O)c1ccc2c(=O)n3c(nc2c1)CCCCC3)c1ccccc1C,3%,-8%,i,-17%,-29,i
COc1ccc(CCN(C)C(=O)CN2C(=O)NC3(CCCc4ccccc43)C2=O)cc1OC (centres undefined),4%,1%,i,14%,4,i
CCCN1CNc2c(c(=O)[nH]c(=S)n2Cc2ccc(OC)c(OC)c2)C1,/,/,/,/,-18,/
CCOc1ccc(CNS(=O)(=O)c2ccc3[nH]c4c(c3c2)CCCC4)cc1OC,/,/,i,/,/,i
CCCCNc1ccc(/C=C2\C=Cc3ccccc32)cc1,/,/,?,/,/,i
